This passage reports composite z-score, composite Z-score and z-score results from PubChem BioAssay.

For one experiment, the target named is Albumin (Bos taurus) (UniProt P02769). The experiment is described as follows: compounds binding labelled BSA control protein – biochemical, small-molecule microarray, Alexa647 label, 635/667 nm fluorescence, artefact control for SMM control protein annotation, profiling panel (AID 1118).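 Also: score merges 667 nm emission intensity and signal-to-noise per printed compound spot.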 The settings on record: BSA-A647 binding, fluorescence 635 nm, higher = more signal.
Sequence of Albumin (Bos taurus) (P02769 whole entry, looked up): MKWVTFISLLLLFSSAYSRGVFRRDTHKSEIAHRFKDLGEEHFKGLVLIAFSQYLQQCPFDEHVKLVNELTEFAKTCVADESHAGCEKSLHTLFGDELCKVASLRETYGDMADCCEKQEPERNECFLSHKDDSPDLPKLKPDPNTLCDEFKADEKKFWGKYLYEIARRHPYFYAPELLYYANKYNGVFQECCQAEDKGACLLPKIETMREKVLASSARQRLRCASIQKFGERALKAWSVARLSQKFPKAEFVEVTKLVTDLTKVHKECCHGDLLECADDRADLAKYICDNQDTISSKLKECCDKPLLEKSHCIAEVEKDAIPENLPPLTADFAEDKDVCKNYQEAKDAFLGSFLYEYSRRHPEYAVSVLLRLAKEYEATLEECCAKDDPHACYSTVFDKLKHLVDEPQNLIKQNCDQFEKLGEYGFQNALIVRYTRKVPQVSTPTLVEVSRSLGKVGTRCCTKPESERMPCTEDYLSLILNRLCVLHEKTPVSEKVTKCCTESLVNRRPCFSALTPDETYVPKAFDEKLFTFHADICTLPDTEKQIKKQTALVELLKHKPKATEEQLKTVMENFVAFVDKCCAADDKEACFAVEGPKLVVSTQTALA

Experiment [1] in a line: probe aXIP binding to arrayed compounds – biochemical, NeuroSMM set, 635/667 nm fluorescence, primary screen (AID 1119).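 Also: probe is the protein aXip251-270 applied at 1 µg/mL to compound-printed slides; binding of probe to printed compounds measured as 667 nm fluorescence plus signal to noise.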 The settings on record: small-molecule microarray, higher = more signal, called active from +8 up or from −8 down.
The nature of experiment [2]: probe aNOTCH3 binding on compound microarray – biochemical, small-molecule microarray, 635/667 nm fluorescence, primary screen (AID 1120).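 Also: probe is a biotin-tagged antibody raised against NOTCH3 rather than NOTCH3 protein; score merges spot fluorescence near 667 nm with spot signal to noise.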 The following applies: higher = more signal.
Experiment [3] is described as follows: probe aNOTCH2 binding on compound microarray – biochemical, small-molecule microarray, 635/667 nm fluorescence, primary screen (AID 1121).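 Also: score merges feature fluorescence read at 667 nm with its signal to noise.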 The settings on record: higher = more signal.
Experiment [4] addresses Carbonic anhydrase 2 (Homo sapiens) (UniProt P00918). The experiment is described as follows: compounds binding carbonic anhydrase 2 – biochemical, small-molecule microarray, Alexa647-labelled CAII, profiling panel (AID 1122). The following applies: CAII-A647 binding fluorescence, higher = more signal.
A short description of experiment [5]: COS7 lysate on small-molecule microarray, probe aHis, 635 nm (AID 1123).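 Also: z-score combines 667nm fluorescence intensity with signal-to-noise per printed compound spot.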 The following applies: COS7 cell lysate, fluorescence, higher = more signal.
The nature of experiment [6]: probe aLAP1 signal on lysate-treated microarray – cell lysate, small-molecule microarray, COS7 lysate, primary screen (AID 1124).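 Also: lysate comes from COS7 cells expressing LAP1 and is applied at 0.3 µg/mL; score merges spot fluorescence near 667 nm with signal-to-noise over triplicate slides.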 The following applies: probe aLAP1, fluorescence, higher = more signal.
In a further experiment the test system is Sam68 (KHDRBS1). The experiment is described as follows: compounds binding KHDRBS1 protein – biochemical, small-molecule microarray, 635 nm fluorescence, primary screen (AID 1125).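 Also: score merges 667 nm channel intensity with signal to noise over triplicate slides.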 The following applies: higher = more signal.
The subject of experiment [7] is Chordin-like protein 2 (CHRDL2). The experiment is described as follows: compounds binding chordin-like 2 – biochemical, small-molecule microarray, 635 nm fluorescence, primary screen (AID 1126).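 Also: printed compound slides probed with Chrdl2 protein at 4 µg/mL for 1 h at 4 C; score merges 667 nm emission intensity with signal to noise over three replicate slides.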 The following applies: fluorescence 635 nm, higher = more signal.
For experiment [8], the target named is Concanavalin-A (Canavalia ensiformis) (UniProt P02866). The experiment is described as follows: compounds binding concanavalin A lectin – biochemical, small-molecule microarray, Alexa647 label, 635 nm, artefact control for SMM control protein annotation, primary screen (AID 1127).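 Also: z combines 667 nm emission intensity with signal-to-noise across three replicate slides.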 The following applies: ConA-A647 binding fluorescence, higher = more signal.
Sequence of Concanavalin-A (Canavalia ensiformis) (P02866 whole entry, looked up): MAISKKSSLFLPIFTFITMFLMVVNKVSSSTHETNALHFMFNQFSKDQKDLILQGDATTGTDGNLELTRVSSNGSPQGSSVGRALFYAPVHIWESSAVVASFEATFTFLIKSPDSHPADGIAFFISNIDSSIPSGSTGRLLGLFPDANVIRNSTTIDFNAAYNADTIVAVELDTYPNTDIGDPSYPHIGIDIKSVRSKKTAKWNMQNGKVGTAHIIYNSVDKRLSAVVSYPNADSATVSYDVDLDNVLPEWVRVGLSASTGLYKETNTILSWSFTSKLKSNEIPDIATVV
Experiment [9] can be described thus: compounds binding Alexa647 anti-His antibody – biochemical, small-molecule microarray, 635 nm fluorescence, artefact control for SMM control protein annotation, primary screen (AID 1128).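 Also: score merges feature fluorescence with signal-to-noise for each printed compound spot.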 The following applies: higher = more signal.
Experiment [10] deals with Human papillomavirus type 1a E7 protein (residues 1-88). The experiment is described as follows: HPV1a E7 small-molecule binders, primary screen, biochemical, small-molecule microarray, residues 1-88, 635 nm (AID 1129). The following applies: small-molecule microarray binding, fluorescence 635 nm; higher = more signal.
Experiment [11] addresses Focal adhesion kinase 1 (Homo sapiens) (UniProt Q05397). The experiment can be described thus: PTK2 protein binding on printed compound slides – biochemical, small-molecule microarray, 635/667 nm fluorescence, BSA, DTT, primary screen (AID 1130).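 Also: composite of spot emission at 667 nm and signal to noise over triplicate slides.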 The following applies: 635 nm fluorescence, higher = more signal.
For experiment [12], the system named is Fibrinogen (Alexa647-labelled). The experiment is described as follows: Alexa647-fibrinogen binding to printed small molecules – biochemical, small-molecule microarray, 635/667 nm fluorescence, artefact control for SMM control-protein annotation, profiling panel (AID 1131).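 Also: z-score merges 667 nm fluorescence with per-spot signal-to-noise over triplicate slides.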 The following applies: fibrinogen-A647 binding fluorescence, higher = more signal.
The target in experiment [13] is Follistatin (Homo sapiens) (UniProt P19883). The experiment can be described thus: FST protein binding to printed compounds – biochemical, small-molecule microarray, 635/667 nm fluorescence, primary screen (AID 1132). The following applies: 635 nm fluorescence, higher = more signal.
Sequence of Follistatin (Homo sapiens) (P19883 whole entry, looked up): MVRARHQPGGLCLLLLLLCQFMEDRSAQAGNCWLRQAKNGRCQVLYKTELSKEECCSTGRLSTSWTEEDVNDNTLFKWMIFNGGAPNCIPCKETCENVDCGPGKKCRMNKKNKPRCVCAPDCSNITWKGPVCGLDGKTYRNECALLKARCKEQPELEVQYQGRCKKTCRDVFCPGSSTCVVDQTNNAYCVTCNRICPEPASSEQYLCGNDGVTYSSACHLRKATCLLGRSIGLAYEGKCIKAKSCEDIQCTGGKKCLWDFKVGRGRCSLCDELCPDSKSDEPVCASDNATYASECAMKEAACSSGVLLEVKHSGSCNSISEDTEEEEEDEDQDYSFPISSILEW
The target in experiment [14] is Fibroblast growth factor 2 (Homo sapiens) (UniProt P09038). The experiment is described as follows: basic fibroblast growth factor binding to printed compounds – biochemical, small-molecule microarray, 635/667 nm fluorescence, primary screen (AID 1133). The following applies: FGF2, fluorescence 635/667, higher = more signal.
Sequence of Fibroblast growth factor 2 (Homo sapiens) (P09038 whole entry, looked up): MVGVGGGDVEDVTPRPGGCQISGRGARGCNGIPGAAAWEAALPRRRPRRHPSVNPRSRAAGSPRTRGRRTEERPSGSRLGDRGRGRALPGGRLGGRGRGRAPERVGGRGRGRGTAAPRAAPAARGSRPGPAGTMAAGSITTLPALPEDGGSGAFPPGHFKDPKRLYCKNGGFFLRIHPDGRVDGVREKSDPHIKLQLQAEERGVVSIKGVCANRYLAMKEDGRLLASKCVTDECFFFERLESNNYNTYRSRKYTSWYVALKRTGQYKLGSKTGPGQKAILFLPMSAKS
Experiment [15] in a line: JC-1 mitochondrial potential readout, lung cancer cells – cell-based, A549, JC-1 fluorescence, basal, 24 h, 100 nL, profiling panel (AID 1138).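 Also: A549 lung adenocarcinoma cells under basal conditions with no added stimulus; test concentration not given here.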 The settings on record: higher = more signal.
For the next experiment, the system named is Lefty1. The experiment is described as follows: Lefty1 protein binding to printed compounds – biochemical, small-molecule microarray, 635/667 nm fluorescence, primary screen (AID 1139). The following applies: fluorescence 635/667, higher = more signal.
Experiment [16] has as its system wheat germ agglutinin (Triticum aestivum), Alexa647-labelled. The experiment is described as follows: Alexa647-WGA lectin binding to printed small molecules – biochemical, small-molecule microarray, 635/667 nm fluorescence, artefact control for SMM control-protein annotation, profiling panel (AID 1140).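 Also: score merges 667 nm feature emission with signal to noise over triplicate slides.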 The following applies: WGA-A647 binding, 635 nm fluorescence, higher = more signal.

Experiment [17] has as its target Luciferin 4-monooxygenase (Photinus pyralis) (UniProt P08659). The experiment is described as follows: inhibition of purified Photinus pyralis luciferase – biochemical, luminescence, purified enzyme, 2006 set, primary screen (AID 1141).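 Also: cell-free assay with purified firefly luciferase at 100 ng per well in PBS; test concentration not given here.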 The following applies: purified firefly luciferase, SteadyGlo luminescence, 30 min; higher = more signal, called active from +8 up or from −8 down.

The structures appear in SMILES notation. Active and inactive are the calls of the source.

Sequence of Focal adhesion kinase 1 (Homo sapiens) (Q05397 whole entry, looked up): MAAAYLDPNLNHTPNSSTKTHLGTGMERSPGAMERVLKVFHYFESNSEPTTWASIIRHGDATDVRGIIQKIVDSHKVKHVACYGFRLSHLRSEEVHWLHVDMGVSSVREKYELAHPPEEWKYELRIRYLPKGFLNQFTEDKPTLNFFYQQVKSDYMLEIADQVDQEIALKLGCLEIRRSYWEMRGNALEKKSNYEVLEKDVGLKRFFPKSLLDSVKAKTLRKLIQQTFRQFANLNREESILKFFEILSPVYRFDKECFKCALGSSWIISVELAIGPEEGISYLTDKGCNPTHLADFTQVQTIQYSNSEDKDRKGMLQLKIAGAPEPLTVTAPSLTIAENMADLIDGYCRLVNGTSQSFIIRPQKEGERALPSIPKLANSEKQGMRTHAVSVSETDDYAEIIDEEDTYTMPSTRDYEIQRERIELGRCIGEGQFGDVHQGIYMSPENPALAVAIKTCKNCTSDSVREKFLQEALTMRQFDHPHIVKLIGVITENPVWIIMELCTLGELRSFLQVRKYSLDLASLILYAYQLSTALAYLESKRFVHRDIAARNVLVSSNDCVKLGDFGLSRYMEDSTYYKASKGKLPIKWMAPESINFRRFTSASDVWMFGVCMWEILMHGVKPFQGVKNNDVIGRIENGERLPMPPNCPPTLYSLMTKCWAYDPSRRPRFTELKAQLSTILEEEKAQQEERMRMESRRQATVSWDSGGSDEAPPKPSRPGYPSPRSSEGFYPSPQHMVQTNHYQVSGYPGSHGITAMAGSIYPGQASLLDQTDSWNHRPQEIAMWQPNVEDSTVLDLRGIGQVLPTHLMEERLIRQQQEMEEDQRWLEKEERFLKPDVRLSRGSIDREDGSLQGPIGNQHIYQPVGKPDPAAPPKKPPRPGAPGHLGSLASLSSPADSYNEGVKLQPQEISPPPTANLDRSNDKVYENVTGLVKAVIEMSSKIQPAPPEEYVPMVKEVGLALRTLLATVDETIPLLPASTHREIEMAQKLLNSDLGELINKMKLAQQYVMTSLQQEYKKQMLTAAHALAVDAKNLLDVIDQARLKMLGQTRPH
Sequence of Luciferin 4-monooxygenase (Photinus pyralis) (P08659 whole entry, looked up): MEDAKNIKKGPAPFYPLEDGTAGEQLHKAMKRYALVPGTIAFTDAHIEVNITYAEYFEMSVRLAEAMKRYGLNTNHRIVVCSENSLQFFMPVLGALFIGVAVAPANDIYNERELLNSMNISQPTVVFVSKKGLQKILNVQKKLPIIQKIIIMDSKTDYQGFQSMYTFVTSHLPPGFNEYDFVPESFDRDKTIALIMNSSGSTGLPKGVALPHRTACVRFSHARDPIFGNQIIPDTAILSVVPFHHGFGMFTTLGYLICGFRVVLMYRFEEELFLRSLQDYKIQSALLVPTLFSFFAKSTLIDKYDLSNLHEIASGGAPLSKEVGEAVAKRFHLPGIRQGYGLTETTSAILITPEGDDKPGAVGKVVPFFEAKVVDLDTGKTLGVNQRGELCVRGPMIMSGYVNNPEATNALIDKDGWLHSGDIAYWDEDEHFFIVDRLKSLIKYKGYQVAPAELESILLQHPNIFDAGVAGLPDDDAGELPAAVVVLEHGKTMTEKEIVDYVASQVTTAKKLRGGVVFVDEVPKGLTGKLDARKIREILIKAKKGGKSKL

Take `CCN1C(=O)[C@H]2[C@H]3[C@H](O)[C@H](O)CC(=NOCc4ccccc4)[C@H]3CC[C@H]2C1=O`: the composite z-score with Albumin (Bos taurus) is -0.0796; in [2], 0.0258; in experiment [3], -0.041; in experiment [4], 0.336; in [5], 0.452; in [6], 0.491. Further, the composite z-score was -0.144 in the experiment on Sam68 (KHDRBS1); 0.248 in experiment [7]; 0.21 in experiment [8]; -0.364 in [9]; 0.359 in [10]; 0.155 in [11]. Further, the composite z-score in experiment [12] was 0.443; in [13] it was 0.213; in [14] it was 0.22; in the experiment with Lefty1, 0.228; in experiment [16], -0.077. The composite Z-score in experiment [1] is 0.0894 (inactive). Besides, the z-score in [15] was -0.442; in experiment [17], 0.243 (inactive).

As for `CN1C(=O)[C@@]2(CCC(=O)OC(C)(C)C)N=C(c3ccc(OCCCO)cc3)O[C@H]2c2ccccc21`, the composite z-score with Albumin (Bos taurus) was 0.498; in experiment [2], -0.0694; in experiment [3] it was -0.165; in experiment [4], 0.337; in experiment [5], 2.38; in experiment [6], 0.176. The composite z-score in the experiment on Sam68 (KHDRBS1) amounted to 1.27; in experiment [7], 0.0811; in experiment [8], 1.09; in experiment [9] it was 1.87; in [10], 1.17; in experiment [11] it was 0.102. Also, the composite z-score in experiment [12] was determined as 0.411; in experiment [13], 1.36; in [14] it was 0.611; with Lefty1, 0.369; in experiment [16], 0.761. For the same compound, in experiment [1], the composite Z-score was -0.428 (inactive). Also, the z-score in [15] was 1.33; in [17], -2.62 (inactive).

On to `CC(C)=NOCc1cccc(-c2cc(-c3ccccc3)no2)c1`, for which the composite z-score in the experiment with Albumin (Bos taurus) was -0.0583; in experiment [2], 0.062; in experiment [3], -0.203; in experiment [4] it was 0.257; in [5], 0.686; in experiment [6] it was 0.0499. The composite z-score in the experiment with Sam68 (KHDRBS1) stood at 1; in experiment [7] it was 0.564; in experiment [8], 1.02; in experiment [9], 0.545; in experiment [10] it was 0.974; in experiment [11] it was 0.882. Also, the composite z-score in experiment [12] amounted to 0.464; in [13], 0.973; in [14] it was 0.727; in the experiment with Lefty1, 0.92; in experiment [16], 0.848. For the same compound, the composite Z-score in experiment [1] was 0.123 (inactive). For the same compound, the z-score in [15] is 0.732; in experiment [17], -0.158 (inactive).

Consider `COC(=O)c1c(CC[C@@H](CO)NC(=O)N[C@H](Cc2ccccc2)Cn2cc(-c3ccccc3N)nn2)oc(C(C)=O)c1C(=O)OC`, for which the composite z-score stood at 0.484 with Albumin (Bos taurus); 0.237 in [2]; 0.115 in [3]; 0.0874 in [4]; 1.31 in experiment [5]; 0.481 in experiment [6]. Moreover, the composite z-score in the experiment with Sam68 (KHDRBS1) was 0.938; in [7] it was 0.509; in experiment [8] it was -0.0831; in [9], 1.35; in [10] it was 1.17; in experiment [11] it was -0.422. Moreover, the composite z-score in experiment [12] is 0.323; in experiment [13], 0.629; in [14], 0.237; in the experiment with Lefty1, 0.348; in experiment [16], 1.14. Further, the composite Z-score in [1] is -0.202 (inactive). The z-score in experiment [15] was 0.34; in [17] it was -0.197 (inactive).
